High-throughput results as filed in PubChem.
In the library only some 8.1% were active in any assay of this set; here they are far more common.
Shh pathway inh: Sonic Hedgehog pathway inhibition. Shh-LIGHT2 Gli-luciferase reporter, 30 h. 22,000 tested, 2.1% active. inhibition, % (no concentration beside the values);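 active = mean inhibition across valid replicates above about 65%, limit read from the data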;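 also: pathway switched on by Shh-conditioned medium diluted 1 in 25 in low serum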
PD-1 reverse act: reversal of PD-1 mediated T-cell inhibition; primary human CD4 T cells, PD-L1 beads, CellTiter-Glo 96 h; AID 2316; activation, % (test concentration not listed); 29,000 tested, under 10 active; call rule not given here;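 also: 0% = median vehicle wells and 100% = positive control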
NOMO-1 viab: STK33 inhibitor candidate reducing NOMO-1 cell viability | NOMO-1 AML viability, CellTiter-Glo luminescence, 72 h | inhibition, % (concentration not given with the values) | 37,000 tested, 7.5% active | AID 2330; in the data active = inhibition above about 80%
MITF inh: inhibitors of MITF | AID 2240 | inhibition, % (no concentration beside the values) | TRPM1 promoter luciferase, luminescence, 24 h | 37,000 tested, 0.28% active; in the data active = inhibition above about 85%;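 also: human melanocyte line stably carrying TRPM1 promoter luciferase reporter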
The depositor's hits bear a star; · = no result given.

SMILES	Shh pathway inh	PD-1 reverse act	NOMO-1 viab	MITF inh
C[C@@H]1CN([C@H](C)CO)C(=O)c2cccc(NC(=O)CCCCCC(=O)Nc3ccccc3N)c2O[C@@H]1CN(C)Cc1ccc(-c2ccccc2)cc1	·	0	126*	4
C[C@@H]1CN([C@H](C)CO)C(=O)c2cccc(NC(=O)c3nc4ccccc4s3)c2O[C@@H]1CN(C)S(=O)(=O)c1ccc(Cl)cc1	33	-2	65	5
Cc1ccc(C(=O)c2coc3ccc(O)cc23)o1	-30	-2	41	26
COc1cccc(C(=O)/C=c2\[nH]c(=O)/c(=C\c3cccs3)s2)c1	-2	-5	104*	-27
C[C@@H]1CCCCO[C@@H](CN(C)CC2CCCCC2)[C@@H](C)CN([C@H](C)CO)C(=O)c2cc(NS(=O)(=O)c3ccc(Cl)cc3)ccc2O1	-4	-12	97*	13
C[C@H](CO)N1C[C@H](C)[C@H](CN(C)Cc2ccc(Cl)c(Cl)c2)Oc2ccc(NC(=O)Nc3ccc(C(F)(F)F)cc3)cc2CC1=O	-14	1	124*	-3
C[C@H](CO)N1C[C@H](C)[C@H](CN(C)Cc2ccc(Oc3ccccc3)cc2)Oc2ccc(NC(=O)Nc3ccc(F)cc3)cc2CC1=O	17	-3	98*	-10
Cc1cc(C)c(C)c(S(=O)(=O)NCc2ccc(C(=O)Nc3ccncc3)cc2)c1C	·	-9	103*	50
O=C(CN(CCO)C(=O)c1ccc(Cl)cc1)Nc1ccc(F)cc1	51	0	-22	5
COc1ccc(NC(=O)Nc2ccc3c(c2)C(=O)N([C@H](C)CO)C[C@@H](C)[C@@H](CN(C)Cc2ccc(-c4ccccc4)cc2)O3)cc1	31	·	94*	-2
CS(=O)(=O)N(CC(=O)NC1CC2CCC1C2)c1cc(Cl)cc(Cl)c1 (stereo not given)	·	-3	11	-11
COc1cc(-c2oc3cc(O)c(OC)c(O)c3c(=O)c2OC)ccc1O	-56	-1	120*	-38
C[C@H]1CN([C@@H](C)CO)C(=O)c2cccc(NC(=O)Nc3ccc(C(F)(F)F)cc3)c2O[C@H]1CN(C)S(=O)(=O)c1ccc(Cl)cc1	105*	·	60	-3
CC1CCC(C(C)C)C(=O)/C1=C/c1ccc(N(C)C)cc1 (stereo not given)	·	-1	63	-33
Cc1cc(N(CC(=O)Nc2ccc(F)c(Cl)c2)S(C)(=O)=O)ccc1Br	·	-8	93*	47
CCOC(=O)CCS(=O)(=O)c1nc(-c2ccccc2)cc(C(F)(F)F)n1	·	-16	115*	61
O=C(c1cccs1)N1CCCn2c(SCc3ccccc3)nnc21	-9	0	9	-17
Cc1sc2nc3c4ccccc4c(NCC4CCCO4)nn3c(=O)c2c1C (stereo not given)	·	0	87*	-5
COc1cc([C@H]2Oc3c(OC)cc(/C=C/CO)cc3[C@H]2CO)ccc1OC1OC(CO)C(O)C(O)C1O (stereo not given in full)	22	·	·	·
Cc1nn(CC(O)COc2ccc3c(c2)CCC3)c(C)c1Br (stereo not given)	·	-5	96*	-13
CC(=O)OCC(=O)[C@@]1(O)[C@H](C)C[C@H]2[C@@H]3CCC4=CC(=O)C=C[C@]4(C)[C@@]3(F)[C@@H](O)C[C@@]21C	82*	-3	15	-47
Cc1cccc(C)c1OCC(=O)NCc1cccnc1	·	·	2	-1
CCOC(=O)N1CC=C2C(C1)C(c1cccc(C(F)(F)F)c1)C(C#N)=C(N)C2(C#N)C#N (stereo not given)	17	-23	113*	9
C=CCn1c(=S)sc2c(Sc3nnc(-c4ccco4)o3)ncnc21	73*	-6	115*	67
COc1ccc(NC(=O)Nc2cccc3c2O[C@H](CN(C)Cc2ccc(Cl)c(Cl)c2)[C@@H](C)CN([C@H](C)CO)C3=O)cc1	4	-6	103*	-8
SMILES	Shh pathway inh	PD-1 reverse act	NOMO-1 viab	MITF inh
CC(C)S(=O)(=O)c1csc(C(=O)OCC(=O)c2ccc(Cl)cc2)c1N	·	1	26	5
Cc1ccc(-c2nc3c(c(SCC(=O)Nc4cccc(C(F)(F)F)c4)n2)COC(C)(C)C3)cc1	·	-4	59	-1
CN(C)Cc1ccc(C(=O)Oc2ccc(C(C)(C)C)cc2)cc1	·	-2	115*	1
COc1ccc(S(=O)(=O)N(C)CC(=O)NC2CC2)cc1C	·	·	-8	-1
O=C(CSc1ncnc2scc(-c3ccc(Br)cc3)c12)Nc1ccccc1	·	1	7	-5
C=C1CCC(O)/C(C)=C\CC(C(C)C)C(OC2OC(COC(C)=O)C(O)C(O)C2O)C1 (stereo not given)	-12	1	0	-11
